The values that follow come from the emibetuzumab library of Makowski et al. (2022).

The labels stand for the following.
B1: VH:VL chains; a variant is named by its letters at X, in order (parent)
chain 1: QVQLVQSGAEVKKPGASVKVSCKASGYTFTDYXMHWVRQAPGQGLEWMGXVNPNXXXTTYNQKFEGRVTMTTDTSTSTAYMELRSLRSDDTAVYYCARXNXLDXWGQGTTVTVSS
chain 2: DIQMTQSPSSLSASVGDRVTITCSVSSSVSSIYLHWYQQKPGKAPKLLIYSTSNLASGVPSRFSGSGSGTDFTLTISSLQPEDFATYYCQVYSGYPLTFGGGTKVEIK

Some of the results follow. No count for the full screen is at hand.

In the test the parent is B1. Description: yeast display scFab, FACS + sequencing. The note with it: with MET. An outline of the steps: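 For FACS, yeast displaying a heavy-chain CDR mutant scFab library were labelled with 1 nM HGFR-Fc and anti-Myc (PBSB, 1% milk, 3 h, room temperature), and the top 50% antigen-positive cells were gated. Input and round-3 sorted populations were deep sequenced in two replicates. The binding call was positive for sequences occurring in both antigen-positive samples and negative for sequences occurring only in input.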
In the case of VTTRAASV, the antigen binding call was “no binding”.

Regarding SREEGFSV, the antigen binding call was “no binding”.

With YGGGGAVA, the antigen binding call was “no binding”.

As for VRAGGDLA, the antigen binding call is on record as “no binding”.

As to VTGRGDLA, the antigen binding call was “no binding”.

Take YRGRGVAA: the antigen binding call is “binds”.

As for YEGRGDVA, the antigen binding call is given as “no binding”.

For YRAGGYAA, the antigen binding call is listed as “binds”.

Take VRGRGDLA: the antigen binding call is “binds”.

For YGGRGAVA, the antigen binding call was “binds”.

Turning to SETKGDVY, the antigen binding call is given as “no binding”.

In the case of DREEGFSV, the antigen binding call is “no binding”.

Take AAGGDYVF: the antigen binding call is reported as “no binding”.

On to VTEGDAGD, for which the antigen binding call is given as “no binding”.

As to VERRGSWS, the antigen binding call is reported as “no binding”.

For YAKADYSS, the antigen binding call is given as “no binding”.

In the case of YRRRGSWS, the antigen binding call is “binds”.

For the variant YRRGGAWS, the antigen binding call is “binds”.

YRRRGAWS: the antigen binding call is recorded as “binds”.

As to YRRRGYSS, the antigen binding call is “binds”.

YERRGSWS: the antigen binding call is given as “no binding”.

For VTRGDVWV, the antigen binding call is listed as “no binding”.

VTGTGDVV: the antigen binding call is reported as “no binding”.

Consider SEGTGAGV, for which the antigen binding call was “no binding”.

Regarding SKRRGSLS, the antigen binding call is “binds”.

On to SKERGDLV, for which the antigen binding call is listed as “no binding”.

Consider SKTKSDGS, for which the antigen binding call is on record as “no binding”.

On to YRRRGSSS, for which the antigen binding call was “binds”.

Consider YRRRGAAS, for which the antigen binding call is on record as “binds”.

Turning to YRRRGSLS, the antigen binding call is given as “binds”.

Consider VETEGAGA, for which the antigen binding call is on record as “no binding”.

As for SREAADGV, the antigen binding call was “no binding”.

Take AETTDSWV: the antigen binding call was “no binding”.

FGATSVSF: the antigen binding call was “no binding”.

Turning to SARTDFWF, the antigen binding call is given as “no binding”.

For ARAETDVY, the antigen binding call is “no binding”.

On to YRRRGALS, for which the antigen binding call is listed as “binds”.

Take YRRRGSVS: the antigen binding call is “binds”.

For the variant YRRRGSAS, the antigen binding call is “binds”.

As to YRRRSSSS, the antigen binding call is given as “binds”.

As for DARGGSSS, the antigen binding call is listed as “no binding”.

As for VTEENDGY, the antigen binding call was “no binding”.

As to FAEGDDVY, the antigen binding call is given as “no binding”.

With ATTKSDVA, the antigen binding call is reported as “no binding”.

As for YARETDGA, the antigen binding call is listed as “no binding”.

Regarding DAGAADGA, the antigen binding call is “no binding”.

On to YRRRGSGS, for which the antigen binding call is recorded as “binds”.

Regarding YRRRGASS, the antigen binding call is listed as “binds”.

Regarding DAEATDVA, the antigen binding call was “no binding”.

As to YKEKGAVD, the antigen binding call was “no binding”.

For YREKGAGD, the antigen binding call is listed as “binds”.

Turning to YRAKGAGD, the antigen binding call is given as “binds”.

YRAKGSGD: the antigen binding call is “binds”.

For the variant YRAGTSGD, the antigen binding call is recorded as “binds”.

With VAEKGAGD, the antigen binding call is listed as “no binding”.

With DGGEGVVY, the antigen binding call is listed as “no binding”.

Regarding AKRGAFAD, the antigen binding call was “no binding”.

As to VGGKNSVD, the antigen binding call is recorded as “no binding”.

Take VKGRADAD: the antigen binding call was “no binding”.

As for YRAGASGD, the antigen binding call is given as “binds”.

As to YAAGASVD, the antigen binding call is on record as “no binding”.

Turning to YRAGSSGD, the antigen binding call is listed as “binds”.

On to YRRKGAGD, for which the antigen binding call is “binds”.

Turning to VKEADDVA, the antigen binding call is on record as “no binding”.

On to YRGRTSLD, for which the antigen binding call is given as “binds”.

For YRERSSLD, the antigen binding call is on record as “binds”.

Turning to YREGGSVD, the antigen binding call was “binds”.

Consider YREGGSLD, for which the antigen binding call is listed as “binds”.

For VTEGGSVD, the antigen binding call is “no binding”.

Take DAEGGSLD: the antigen binding call is on record as “no binding”.

For the variant VTTKSDVF, the antigen binding call was “no binding”.

As for AETKGDVY, the antigen binding call is “no binding”.

SAGEGDGV: the antigen binding call is on record as “no binding”.

With YKTRSAWS chain 1 M48I, the antigen binding call is on record as “no binding”.

With VKEKGAWS, the antigen binding call is “no binding”.

As for VKEKGAWV, the antigen binding call was “no binding”.

Take VKKRGAWS: the antigen binding call is “binds”.

Consider YARGADGS, for which the antigen binding call was “no binding”.

Consider FKKRGAWS, for which the antigen binding call is on record as “binds”.

As to AKKRGAWS, the antigen binding call is “binds”.

With FKTEGFVS, the antigen binding call is reported as “no binding”.

Regarding AERRGSWS, the antigen binding call is recorded as “no binding”.

YKRGAAWS: the antigen binding call was “binds”.

Turning to FAKRGAWS, the antigen binding call was “no binding”.

As for AAKRGSWV, the antigen binding call was “no binding”.

On to DATGGDVF, for which the antigen binding call is on record as “no binding”.

As to YERTTDLS, the antigen binding call is given as “no binding”.

In the case of VGGTSDGD, the antigen binding call is reported as “no binding”.

Turning to VTEEGDWV, the antigen binding call is recorded as “no binding”.

As to ATKGAAVA, the antigen binding call is listed as “no binding”.

As to YKKRGAWS, the antigen binding call is listed as “binds”.

Turning to YEKGGAWS, the antigen binding call was “no binding”.

As for VTTKSAGV, the antigen binding call is recorded as “no binding”.

Turning to DAEATSLV, the antigen binding call is on record as “no binding”.

On to YRRGGSAA, for which the antigen binding call is “binds”.

As for YRRGSSAA, the antigen binding call is “binds”.

As for VTGEDDVD, the antigen binding call is on record as “no binding”.

In the case of VKARGSAF, the antigen binding call is “binds”.

For the variant VAARGDAA, the antigen binding call is “no binding”.

As for VKARGAAV, the antigen binding call is reported as “binds”.

As to VKAGDAAV, the antigen binding call is given as “no binding”.

Regarding VEEEGSAV, the antigen binding call is “no binding”.

Regarding VAARGAAV, the antigen binding call is “no binding”.

On to VKGRASAF, for which the antigen binding call was “no binding”.

As for VKARGSAV, the antigen binding call is on record as “binds”.
